High-throughput results from PubChem BioAssay.
Giardia kill: Small Molecules that selectively kill Giardia lamblia: qHTS. Giardia lamblia trophozoite viability. activity change, % at 7.66 µM, hits read low. hit rate 0.15% among 340,000. AID 540267, 2011; in the data active means activity change below about -80%; inconclusive means between about -30% and that limit;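 further: parasites exposed to compound for two days anaerobically before the ATP read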
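Giardia lamblia trophozoites (100 cells/well) were incubated with compounds for 48 h at 37 deg C under anaerobic conditions. Viability was read as ATP content by one-step luminescence after 15-30 min at room temperature.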
VP16 counter: VP16 counterscreen qHTS for inhibitors of ROR gamma transcriptional activity; AID 2546, 2010; Potency, µM (doses to about 53.6 µM), actives largely listed as inhibitors; hit rate 3.5% among 310,000; Drosophila S2 Gal4-VP16 UAS-luciferase, luminescence, 20 h;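 further: Gal4-VP16 expression switched on by copper sulfate through the metallothionein promoter; nearly all actives have a fitted effect of over 50% in size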
ELG1 repair inh: qHTS screen for small molecules that inhibit ELG1-dependent DNA repair in human embryonic kidney (HEK293T) cells expressing luciferase-tagged ELG1. HEK293T ELG1-luciferase reporter, luminescence, 16 h; DNA damage induced by 5-fluorouridine. Potency, µM (titrated, usually from 46.1 µM), usual class: inhibitors. hit rate 2.3% among 330,000. AID 504467, 2011; further: nearly all actives have a fitted effect of over 55% in size
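HEK293T cells expressing luciferase-tagged ELG1 (2,000/well) received 5-Fluorouridine plus compound or DMSO for 16 hr at 37 °C. Luciferase was read by ONE-Glo luminescence after 30 min at room temperature.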
p53 reactivator: qHTS assay for re-activators of p53 using a Luc reporter; H1299 p53-A138V BP100-luciferase reporter, luminescence, 24 h; Potency, µM (titrated, usually from 92.2 µM), most hits filed as activators; hit rate 0.063% among 320,000; further: nearly all actives have a fitted effect of over 45% in size
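p53-null H1299 cells stably carrying temperature-sensitive p53-A138V and a BP100-luciferase reporter were pinned with compounds (4-point, 1:5 series) and held 24 hrs at 37 deg C. Luminescence was read 10 min after detection reagent.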
BRCA1 expr act: qHTS Assay to Identify Small Molecule Activators of BRCA1 Expression | MCF7-BRCA1-FFLuc reporter, luminescence, 48 h; response scale: scaled: vehicle 0%, 10 µM genistein 100% | Potency, µM (series often up to 46.1 µM), actives largely listed as activators | hit rate 1.1% among 380,000; further: nearly all actives have a fitted effect of over 80% in size
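48 h compound treatment of MCF7-BRCA1-FFLuc cells (phenol-red free MEM, 37 °C), then 15 min with luciferase substrate and luminescence imaging.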
RORgamma inh: qHTS for inhibitors of ROR gamma transcriptional activity | hit rate 5.4% among 310,000 | AID 2551, 2010 | Nuclear receptor ROR-gamma (Mus musculus), P51450 | Potency, µM (doses to about 53.6 µM), actives largely listed as inhibitors | Drosophila S2 Gal4-RORgamma UAS-luciferase reporter, 20 h; further: nearly all actives have a fitted effect of over 60% in size
Target sequence (P51450 whole entry, looked up, the tested form may be a part): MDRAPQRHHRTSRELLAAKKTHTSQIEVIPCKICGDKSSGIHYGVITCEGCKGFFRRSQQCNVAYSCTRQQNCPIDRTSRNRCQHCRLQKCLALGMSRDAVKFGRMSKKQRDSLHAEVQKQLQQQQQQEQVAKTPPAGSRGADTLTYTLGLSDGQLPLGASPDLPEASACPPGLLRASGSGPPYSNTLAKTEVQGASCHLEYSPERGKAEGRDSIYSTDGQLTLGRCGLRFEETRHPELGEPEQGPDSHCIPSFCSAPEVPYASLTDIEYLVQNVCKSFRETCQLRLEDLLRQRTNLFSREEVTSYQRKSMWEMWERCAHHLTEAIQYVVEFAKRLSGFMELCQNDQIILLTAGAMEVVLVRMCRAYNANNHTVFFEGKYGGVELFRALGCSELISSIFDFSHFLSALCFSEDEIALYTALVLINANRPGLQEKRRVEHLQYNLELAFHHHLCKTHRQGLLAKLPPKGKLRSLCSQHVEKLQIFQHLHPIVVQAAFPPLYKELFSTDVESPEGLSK
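Luciferase reporter read in Schneider cells carrying Gal4-RORγ (mouse) and UAS-Photinus luciferase; cells given compound 1 h before 700 uM copper sulfate induction, then incubated 20 h at ambient temperature.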
Each line names hits and unclear results; the compound was inactive in the other large screens. Most compounds without a hit are left out; they make up all but 7.6% or so of the library. Unless noted, the call rests on the fitted dose curve; in most records, active means well fitted curve in the direction sought with a large enough effect; inconclusive means small, poorly fitted or top-dose-only effect, or another doubt; inactive means no such curve, though single readings can be large; an effect the other way counts as inactive or inconclusive.

CCOc1nc(C)ccc1-c1noc(-c2ccco2)n1	none (no result: VP16 counter)
O=C(NNC(=O)c1cc2cc(OC(F)(F)F)ccc2[nH]1)c1ccc(Cl)cc1	Giardia kill inconclusive
COc1cccc(/C=N/NC(=O)c2ccccc2NC(=O)c2ccco2)c1OC	none
CC(=NCCCn1ccnc1)c1c(-c2ccccc2)[nH]n(-c2nc3ccccc3s2)c1=O	ELG1 repair inh inconclusive
Cc1cccc(C(=O)Nc2ccc(C)c(OC(=O)c3cccc(C)c3)c2)c1	ELG1 repair inh inconclusive, p53 reactivator inconclusive (no result: Giardia kill, BRCA1 expr act)
Cc1cc(C(=O)COC(=O)c2ccc[nH]c2=O)c(C)n1C1CC1	ELG1 repair inh inconclusive, p53 reactivator inconclusive
CCC(C)C(=O)Nc1nccs1 (centres undefined)	VP16 counter 17.8µM, ELG1 repair inh inconclusive, RORgamma inh 5.62µM
FC(F)Sc1ccc(NC(=S)NC2CCCC2)cc1	VP16 counter inconclusive, RORgamma inh 11µM
Cc1cc(CC(C)C)n(-c2nc3ccccc3c(=O)n2OCC(=O)N(C)C)n1	VP16 counter 6.3µM, ELG1 repair inh inconclusive, p53 reactivator inconclusive, RORgamma inh 2.2µM
CCNc1oc(COc2cccc(C)c2)nc1C#N	ELG1 repair inh inconclusive, p53 reactivator inconclusive, BRCA1 expr act 11µM
Oc1ccc(CCNc2ncnc3ccc(Cl)cc23)cc1	VP16 counter 6.3µM, ELG1 repair inh inconclusive, RORgamma inh inconclusive (no result: p53 reactivator)
COCCN(C(=S)Nc1cccc(C)c1)C(C)c1cccs1 (centres undefined)	VP16 counter inconclusive, RORgamma inh 11µM
CCOC(=O)Cn1nc(/C=C/c2ccccc2)ccc1=O	VP16 counter 14µM
CC1(C)Cc2nc3sc4c(NCCO)ncnc4c3cc2CS1	VP16 counter inconclusive, RORgamma inh 4µM
CCN(C(=N)N=C(N)N)c1ccccc1	none
CCN(CC)S(=O)(=O)c1cccc(-c2nnc(SCC(=O)N3CCC(C(=O)O)CC3)n2N)c1	none
CC(NC(=O)c1ccc(-c2ccccc2)cc1)C(c1ccccc1)N1CCOCC1 (centres undefined)	none (no result: VP16 counter, RORgamma inh)
CCN(CC(=O)Nc1ccc2c(c1)OC(F)(F)O2)Cc1nc2ccccc2c(=O)[nH]1	VP16 counter inconclusive, RORgamma inh 10µM
CN(C)S(=O)(=O)c1cccc(NC(=O)c2cccc(S(=O)(=O)N3CCc4ccccc43)c2)c1	ELG1 repair inh 16.4µM (no result: VP16 counter, RORgamma inh)
CCNc1nc(CN2CCCCC2)nc2scc(-c3ccccc3)c12	VP16 counter inconclusive, RORgamma inh 16µM
CC(/C=C/c1ccc(C)o1)=C\C(=O)O	VP16 counter inconclusive, RORgamma inh 20µM
CC(Cc1cccs1)NC(=S)Nc1ccc(F)cc1 (centres undefined)	VP16 counter 16µM, p53 reactivator inconclusive, RORgamma inh 3.2µM
CN(CC(=O)N1CCN(c2ccccn2)CC1)S(=O)(=O)c1ccc2ccccc2c1	ELG1 repair inh 10µM
CSc1ccc(C2C(C#N)=C(N)Oc3c2ccc(=O)c2c(C)oc(C)c32)cc1 (centres undefined)	VP16 counter inconclusive, RORgamma inh 6.3µM
Cc1ccc(NC(=S)NCCN2CCOCC2)cc1C	ELG1 repair inh inconclusive, RORgamma inh 11.2µM
Cc1ccccc1C(=O)O/N=C(\N)c1ccc([N+](=O)[O-])cc1	VP16 counter inconclusive, ELG1 repair inh inconclusive, p53 reactivator inconclusive
CCCCn1c(-c2nonc2N)nc2ccccc21	ELG1 repair inh inconclusive, RORgamma inh inconclusive
Cc1ccc(N2CN=C(c3ccccc3)NC2=S)cc1	ELG1 repair inh inconclusive, BRCA1 expr act 11µM, RORgamma inh inconclusive
CCOCCCNC(=O)CN1C(=O)COc2ccc(S(=O)(=O)N3CCC(C)CC3)cc21	ELG1 repair inh inconclusive
O=C(N/N=C\c1cccc(OC(=O)c2ccco2)c1)c1ccc2c(c1)OCO2	VP16 counter 6.3µM, ELG1 repair inh inconclusive, p53 reactivator inconclusive, RORgamma inh 14µM
CCN(CC)S(=O)(=O)c1ccc(C(=O)Nc2nnc(C(C)C)s2)cc1	ELG1 repair inh inconclusive
CCOc1ccc(CCNc2ncnc3onc(-c4ccc(Cl)cc4)c23)cc1OCC	none (no result: Giardia kill, VP16 counter, ELG1 repair inh, p53 reactivator, RORgamma inh)
c1cncc(-c2nnc(SCc3nc4ccccc4[nH]3)o2)c1	RORgamma inh inconclusive
O=[N+]([O-])c1ccc(/C=N/n2c(-c3cccnc3)n[nH]c2=S)cc1	none
COc1ccc(Cl)cc1NC(=O)CNc1ccc(F)cc1C	VP16 counter inconclusive, RORgamma inh inconclusive
COc1cccc(/C=N/n2c(-c3cccs3)n[nH]c2=S)c1	RORgamma inh 7.1µM
Fc1ccccc1CNc1cc(Cl)cc(Cl)c1	ELG1 repair inh inconclusive, RORgamma inh inconclusive
O=C(CC[C@H]1O[C@@H](n2cnc3c(NC(=O)c4ccccc4)ncnc32)[C@H](O)[C@@H]1O)NCC1CCCO1 (some centres undefined)	none (no result: Giardia kill, VP16 counter, ELG1 repair inh, p53 reactivator, RORgamma inh)
COc1ccc2cc3cc(C(=O)Nc4ccccc4N4CCN(C)CC4)oc3nc2c1	Giardia kill -87
S=c1[nH]nc(-c2ccccc2)n1/N=C/c1cccs1	RORgamma inh 4µM
c1ccc(CCn2nnc3ccccc32)cc1	ELG1 repair inh inconclusive, BRCA1 expr act 13µM
Cc1cnc(NC(=O)CSc2nnc(COc3c(C)cccc3C)o2)s1	VP16 counter inconclusive, RORgamma inh 11.2µM
CCC(NC(=O)c1ccccc1NC(=O)c1ccccc1)C(=O)OC (centres undefined)	VP16 counter 6.3µM, RORgamma inh inconclusive
Cc1cc(=O)[nH]c(N/N=C/CCc2ccccc2)n1	ELG1 repair inh inconclusive, RORgamma inh inconclusive
CCCCn1c(N)c(N(CCC(C)C)C(=O)C2CCN(C(=O)c3ccccc3C)CC2)c(=O)[nH]c1=O	ELG1 repair inh inconclusive (no result: VP16 counter, RORgamma inh)
